# Source: PubChem
# KB-V1 cytotox = qHTS assay for MDR1-selective chemotherapeutics: Primary screen using the drug-selected MDR subline cells KB-V1; AID 1347076, 2019; Potency, µM (titrated, usually from 46.1 µM), most hits filed as cytotoxic; KB-V1 MDR cells viability, CellTiter-Glo, 72 h; hit rate 3.4% among 400,000; also: nearly all actives have a fitted effect of over 60% in size
#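 Drug-selected KB-V1 cells, grown in DMEM lacking phenol red with 10% FBS, receive compound titrations; after three days at 37 degrees C, surviving cell ATP is quantified by CellTiter-Glo luminescence and responses normalized and curve-fitted.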
# A549 viability = Nrf2 qHTS screen for inhibitors: counterscreen for cytotoxicity. A549 ARE-Fluc cells, CellTiter-Fluor viability, 18-24 h. Potency, µM (highest dose often 46 µM), usual class: inhibitors. hit rate 0.16% among 390,000. AID 504648, 2011
#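 Cytotoxicity counterscreen: CellTiter-Fluor fluorescence was measured in A549 ARE_Fluc cells after 18-24 h of compound exposure in a concentration series. The subsequent BugLite luminescent read reports ARE-luciferase activity.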
# Giardia killer = Small Molecules that selectively kill Giardia lamblia: qHTS | Giardia lamblia trophozoite viability | activity change, % at 7.66 µM, hits read low | hit rate 0.15% among 340,000; in the data active = activity change below about -80%; inconclusive = between about -30% and that limit;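 also: parasites exposed to compound for two days anaerobically before the ATP read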
#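 Each well holds 100 Giardia trophozoites and compound. After two days (48 hrs) at 37 deg C in anaerobic conditions, ATP is quantified by luminescence.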
# PI4K2A inh = qHTS for small molecular inhibitors of PI4K2A. Phosphatidylinositol 4-kinase type 2-alpha (Homo sapiens), Q9BTU6. purified PI4K2A, ADP-Glo luminescence, 1 h; hits give low values. activity change, negative = inhibition, % at 76.9 µM. hit rate 0.13% among 420,000. AID 1346378, 2018; in the data active = activity change below about -50%; inconclusive = mostly about -30% to -49%
# Target sequence (Q9BTU6 whole entry, looked up): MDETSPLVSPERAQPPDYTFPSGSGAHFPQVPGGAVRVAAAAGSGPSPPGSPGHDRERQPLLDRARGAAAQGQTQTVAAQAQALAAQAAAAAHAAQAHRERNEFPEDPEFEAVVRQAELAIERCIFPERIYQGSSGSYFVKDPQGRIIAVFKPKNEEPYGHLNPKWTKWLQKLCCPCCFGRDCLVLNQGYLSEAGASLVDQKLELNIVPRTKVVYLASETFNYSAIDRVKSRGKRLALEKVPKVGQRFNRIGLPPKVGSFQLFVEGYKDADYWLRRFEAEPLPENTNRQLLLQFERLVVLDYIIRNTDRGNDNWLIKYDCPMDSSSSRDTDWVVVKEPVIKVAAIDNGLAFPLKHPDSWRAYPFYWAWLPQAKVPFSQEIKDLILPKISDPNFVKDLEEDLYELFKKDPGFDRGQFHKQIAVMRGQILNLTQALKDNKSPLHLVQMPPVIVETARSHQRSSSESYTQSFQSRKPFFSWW
#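 ADP-Glo luminescence measured ADP generated by PI4K2A enzyme (4 ug/mL before mixing) with 1.2 mM PI substrate (pre-mix) and 300 microM ATP (pre-mix). Tris pH7.5 buffer with MgCl2, Triton X-100; 1 h reaction at ambient temperature.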
# KB-3-1 cytotox = qHTS assay for MDR1-selective chemotherapeutics: Primary screen using the parental adenocarcinoma cell KB-3-1. KB-3-1 viability, CellTiter-Glo ATP luminescence, 72 h. hit rate 1.4% among 400,000. Potency, µM (doses to about 46.1 µM), actives largely listed as cytotoxic; also: nearly all actives have a fitted effect of over 60% in size
#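 Luminescent ATP read-out (CellTiter-Glo) measures survival of drug-naive KB-3-1 cells after 72 h compound exposure at 37 °C. Titration series was screened from lowest to highest concentration, with DMSO vehicle plates as background controls.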
# Nrf2 block = Nrf2 qHTS screen for inhibitors. A549 ARE-Fluc reporter, luciferase luminescence, 18-24 h. Potency, µM (titrated, usually from 46 µM), usual class: inhibitors. hit rate 2.1% among 360,000; also: nearly all actives have a fitted effect of over 60% in size
#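 Nrf2 function is reported as luminescence of an ARE-controlled luciferase in A549 cells. Compounds were tested at several concentrations, and a CellTiter-Fluor read on the same wells flagged cytotoxicity.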
# Numbers stand for hits; - = inactive; ? = inconclusive; . = not tested or not shown; ! = not active in a repeat. In the library only some 5.7% were active in any assay of this set; here they are far more common. Unless noted, calls follow the shape of the dose curve; as a rule, active = well fitted curve in the direction sought with a large enough effect; inconclusive = small, poorly fitted or top-dose-only effect, or another doubt; inactive = no such curve, though single readings can be large; an effect the other way counts as inactive or inconclusive.
SMILES,KB-V1 cytotox,A549 viability,Giardia killer,PI4K2A inh,KB-3-1 cytotox,Nrf2 block
COc1cc(C[C@@H](C)N)c(OC)cc1Br,.,.,.,-,.,.
O=C(C1CCN(S(=O)(=O)c2ccc(Br)s2)CC1)N1CCN(c2ccc(F)cc2)CC1,-,-,.,-,-,?
COCCNC(=O)c1c(N)n(CCC(C)C)c2nc3ccccc3nc12,16.4µM,-,-,?,-,?
COc1ccc(/C=C/C(=O)c2c(O)n(CCC3=CCCCC3)c(=O)[nH]c2=O)cc1,10.3µM,-,-,-,20.6µM,?
Cc1cc(NC(=O)COC(=O)c2c(C)nn(Cc3ccccc3)c2C)no1,?,-,-,-,?,-
O=c1[nH]c2ccccc2n1C1CCNCC1,.,.,.,-,.,.
CC1=CC2OC3CC4OC(=O)C=CC=CC(=O)OCCC(C)C(O)C(=O)OCC2(CC1)C4(C)C31CO1 (stereo not given),0.103µM,.,?,-,0.0366µM,0.0046µM
CCOc1ccc(Nc2c(S(=O)(=O)c3ccc(C)cc3)cnc3ccccc23)cc1,?,-,.,-,?,23.1µM
CC(C)CCn1c(N)c(C(=O)NCc2cccs2)c2nc3ccccc3nc21,-,-,-,-,-,-
CCOC(=O)[C@]12Cc3cc(OC)ccc3[C@H]1N(CC(=O)OC)C(=O)c1cc(OC)ccc12,?,.,.,-,4.61µM,.
CCCCNC(=O)c1c(N)n(CCCOC)c2nc3ccccc3nc12,18.4µM,-,-,-58.4,-,?
CCCOC(=O)c1c(C)oc2c1cc(NS(=O)(=O)c1ccc(OCC)cc1)c1ccccc12,.,-,.,-,.,?
c1cncc(CNC2CCCCC2)c1,?,-,-,-,-,-
CCCCn1c(O)c(C(=O)/C=C/c2ccc3c(c2)OCO3)c(=O)[nH]c1=O,?,-,-,-,?,-
CCCCCN1C(=O)c2cc(OC)ccc2[C@@]2(C(=O)OCC)Cc3cc(OC)ccc3[C@@H]12,23.1µM,.,.,-,5.8µM,.
C#CCOC(C(=O)OCCN(C)C)(c1ccccc1)c1ccccc1,.,.,.,-,.,.
CCCCCCn1c(=O)c(C(=O)Nc2cccc(C)n2)c(O)c2ccccc21,?,-,-,-,-,-
c1ccc(CNC2CCCCCCC2)cc1 (tested in a mixture with another compound),23.1µM,?,-,-,-,-
CCCCn1c(=O)c(C(=O)NCc2ccco2)c(O)c2ccccc21,?,-,-,-,?,?
CCCCC(=O)Nc1c(C(=O)N2CCN(c3ccccc3F)CC2)oc2ccccc12,?,-,.,-,-,?
CCCCCn1c(=O)c(C(=O)NCc2ccco2)c(O)c2ccccc21,20.6µM,-,-,-,-,?
CCCCCN1C(=O)c2ccccc2[C@@]2(C(=O)OCC)Cc3cc(Cl)ccc3[C@@H]12,-,.,.,-,?,.
ClC1=C(Cl)[C@]2(Cl)[C@@H]3[C@@H]4C[C@@H]([C@H]5O[C@@H]45)[C@@H]3[C@@]1(Cl)C2(Cl)Cl,.,.,.,-,.,.
Cc1ccccc1-[n+]1c(-c2ccccc2)cc(-c2ccccc2)cc1-c1ccccc1,-,?,-,-,6.51µM,11.6µM
CCOC(=O)[C@]12Cc3cc(Cl)ccc3[C@H]1N(C)C(=O)c1cc(OC)ccc12,4.11µM,.,.,-,2.59µM,.
SMILES,KB-V1 cytotox,A549 viability,Giardia killer,PI4K2A inh,KB-3-1 cytotox,Nrf2 block
Oc1ccccc1-[n+]1c(-c2ccccc2)cc(-c2ccccc2)cc1-c1ccccc1,-,-,-,-,?,-
CCCCn1c(=O)c(C(=O)Nc2ccccc2)c(O)c2ccccc21,13µM,-,-,-,-,-
C=CCn1c(O)c(C(CC)=NCCCO)c(=O)[nH]c1=O,-,-,-,-,-,-
CC(C)(C)NCC(O)c1cc(Cl)c(N)c(C(F)(F)F)c1 (stereo not given),.,.,.,-,.,.
CC(C)CCNC(=O)c1c(N)n(Cc2ccc3c(c2)OCO3)c2nc3ccccc3nc12,?,16.4µM,-,-,-,20.6µM
CCOC(=O)C1(CCc2ccccc2)CCN(Cc2cccc3c2OCO3)CC1,-,-,-,-,?,?
Cc1nnc(NC(=O)c2cccn(Cc3ccccc3F)c2=O)s1,-,-,.,-,-,.
CCOC(=O)[C@]12Cc3cc(OC)ccc3[C@H]1N(C)C(=O)c1cc(OC)ccc12,?,.,.,-,3.66µM,.
CCOC(=O)C1(CCc2ccccc2)CCN(Cc2csc(C(C)=O)c2)CC1,?,?,-,-,-,14.6µM
O=C(/C=C/c1ccc2c(c1)OCO2)c1c(O)n(CCC2=CCCCC2)c(=O)[nH]c1=O,7.31µM,-,-,-,?,-
O=C(Nc1ccc(OC(F)(F)F)cc1)C1CCN(S(=O)(=O)c2cccs2)CC1,-,-,.,-,20.6µM,?
Cc1nn(Cc2ccccc2)c(C)c1C(=O)OCC(=O)Nc1ccccc1SCC#N,7.31µM,-,-,-,-,-
CCOC(=O)[C@]12Cc3cc(OC)ccc3[C@H]1N(CC(=O)OC)C(=O)c1ccccc12,-,.,.,-,-,.
C=CCn1c(O)c(C(CC)=NCCC2=CCCCC2)c(=O)[nH]c1=O,8.91µM,-,-,-,-,?
Cc1c(P(=S)(c2ccccc2)c2ccccc2)[n+]2ccccc2n1C/C=C/c1ccccc1,-,-,.,-,10.3µM,?
CCCCCn1c(=O)c(C(=O)Nc2ccccc2S(N)(=O)=O)c(O)c2ccccc21,?,?,-,-,10.3µM,?
CCc1nn2c(=O)c(C)c(N3CCNCC3)nc2s1,.,-,.,.,.,-
CC(C)CNC(=O)c1c(N)n(Cc2ccc3c(c2)OCO3)c2nc3ccccc3nc12,?,?,-,-,?,?
COc1ccc2c(c1)c(CCN1CCOCC1)c(C)n2C(=O)c1cccc(Cl)c1Cl,.,.,.,-,.,.
CCCCCn1c(=O)c(C(=O)Nc2ccccc2C)c(O)c2ccccc21,-,-,-,-,-,?
Nc1ccccc1-[n+]1c(-c2ccccc2)cc(-c2ccccc2)cc1-c1ccccc1,?,-,-,-,?,-
COc1ccc(OCC(=O)N2CCN(CCc3ccccn3)CC2)cc1,-,-,.,-,-,-
CCCCCn1c(=O)c(C(=O)Nc2nc(CC(=O)OCC)cs2)c(O)c2ccccc21,6.51µM,-,-,-,-,-
Cc1c(P(=S)(c2ccccc2)c2ccccc2)[n+]2ccccc2n1C,?,-,?,-,2.59µM!,-
CCCCn1c(=O)c(C(=O)Nc2ccccc2S(N)(=O)=O)c(O)c2ccccc21,16.4µM,-,-,-,-,.
CCOC(=O)c1c(N)n(CCCOC(=O)c2ccco2)c2nc3ccccc3nc12,?,?,-,-,11.6µM,?
[O-]c1ccccc1-[n+]1c(-c2ccccc2)cc(-c2ccccc2)cc1-c1ccccc1,-,?,-,-,11.6µM,?
